Screening data deposited in PubChem by several laboratories.
SKN-1 inh – blocks SKN-1 activity in C. elegans. 0.49% of 360,000 active. C. elegans VP596 Pgst-4::GFP/RFP ratio, acrylamide-induced, 24 h. inhibition, % at 21.8 µM;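 active = interference check ratio from 0.5 to 1.5 plus GFP to RFP signal ratio inhibition reaching or exceeding a fixed threshold, cut at about 30% in these data, passing the limit was not always enough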
MPTP block – permeability transition pore inhibition; 1.4% of 360,000 active; inhibition, % at 10 µM; AID 602449; isolated mouse mitochondria, Ca2+ swelling absorbance, 30 min;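 active = inhibition of 50% or more, scaled per plate between neutral and stimulator controls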;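 also: 0% = DMSO wells given calcium and 100% = 1 mM EGTA wells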
F508del corr – CFTR F508del correction in bronchial cells; AID 720511; activity (quench increase), % at 7.58 µM; CFBE cells, YFP halide quenching; stimulated with forskolin plus potentiator P3; % fluorescence drop versus neutral controls; 0.36% of 350,000 active;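 active = mean added fluorescence quench of at least 8% versus neutral control, with both replicates also reaching 8%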;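 also: cells transiently co-express mutant CFTR-F508del with the halide-sensitive YFP; corrector assay measuring rescue of mutant channel to the surface after 24 h compound exposure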
CendR NRP1 mod – modulators of CendR peptide binding to human neuropilin-1; O14786; FAM-RPARPAR peptide binding to NRP-1, fluorescence polarization; inhibition, % at 25 µM; 0.85% of 360,000 active; AID 602438;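 active = inhibition or corrected inhibition above about 18%, plus a signal ratio from 0.5 to 1.5, limit read from the data, passing the limit was not always enough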
Target sequence (O14786 whole entry, looked up): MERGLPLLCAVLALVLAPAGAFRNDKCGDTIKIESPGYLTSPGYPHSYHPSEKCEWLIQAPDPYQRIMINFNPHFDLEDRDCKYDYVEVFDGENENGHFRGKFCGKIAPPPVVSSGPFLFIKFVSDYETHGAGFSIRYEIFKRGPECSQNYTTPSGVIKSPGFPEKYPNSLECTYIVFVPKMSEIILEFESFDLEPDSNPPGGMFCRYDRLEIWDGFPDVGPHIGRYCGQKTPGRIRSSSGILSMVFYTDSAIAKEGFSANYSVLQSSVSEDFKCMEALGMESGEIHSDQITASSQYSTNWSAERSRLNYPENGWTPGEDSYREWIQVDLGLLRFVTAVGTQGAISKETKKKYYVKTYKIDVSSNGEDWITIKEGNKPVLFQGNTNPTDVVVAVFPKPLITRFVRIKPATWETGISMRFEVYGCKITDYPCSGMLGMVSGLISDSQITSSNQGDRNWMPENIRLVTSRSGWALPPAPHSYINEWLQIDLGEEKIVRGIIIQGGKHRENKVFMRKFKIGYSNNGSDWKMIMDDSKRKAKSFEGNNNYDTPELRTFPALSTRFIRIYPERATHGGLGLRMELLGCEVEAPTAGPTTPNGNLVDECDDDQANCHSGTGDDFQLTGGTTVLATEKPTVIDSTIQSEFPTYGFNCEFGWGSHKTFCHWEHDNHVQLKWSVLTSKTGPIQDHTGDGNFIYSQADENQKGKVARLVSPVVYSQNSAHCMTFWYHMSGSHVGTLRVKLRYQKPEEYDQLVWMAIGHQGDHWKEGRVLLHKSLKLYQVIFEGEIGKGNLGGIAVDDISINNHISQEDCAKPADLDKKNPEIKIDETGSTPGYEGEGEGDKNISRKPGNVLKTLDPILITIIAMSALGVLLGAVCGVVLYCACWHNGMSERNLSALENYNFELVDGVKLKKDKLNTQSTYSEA
ATG4B inhibitor – inhibitors of human ATG4B cysteine protease; Q9Y4P1; ATG4B cleavage of LC3-PLA2, NBD-HPC fluorescence, 1 h; inhibition, % at 8.33 µM; 0.51% of 340,000 active; in the data active = inhibition above about 40%
Rh123 counter – mitochondrial membrane potential, counter-screen; inhibition, % at 10 µM; isolated mitochondria, Rhodamine 123 fluorescence; 78% of 5,000 active; shares compounds with MPTP block; in the data active = inhibition above about 22%;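 also: 0% = DMSO vehicle and 100% = positive control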
MPTP abs DR – MPTP inhibition, dose response swelling confirmation. shares compounds with MPTP block. isolated mitochondria swelling, absorbance. IC50, µM. 58% of 780 active; in the data active = IC50 below about 20 µM
MPTP counter DR – active in counter-screen for permeability transition pore inhibitors | shares compounds with MPTP block | isolated mitochondria counterscreen, fluorescence read-out | IC50, µM | 49% of 780 active | AID 651564; in the data active = IC50 below about 80 µM
* hit, by the source's call. Rows were chosen to be rich in hits. Some 2.7% of all compounds tested hit in one or more screens of this group.

What do the screens show for `COCCCN(C(=S)Nc1cc(Cl)cc(Cl)c1)C(C)c1ccccn1` (stereo not given)?
SKN-1 inh: 3; MPTP block: 91*; F508del corr: 0; CendR NRP1 mod: -1; ATG4B inhibitor: 4; Rh123 counter: 87*

How did Fc1ccc(Nc2c3c(nc4ccccc24)CCC3)cc1 do in these assays?
SKN-1 inh: 12; MPTP block: 70*; F508del corr: 0; CendR NRP1 mod: -5; ATG4B inhibitor: 13; Rh123 counter: 84*

How did CC1=CC(=O)C(C(C)C)=C/C1=N/OS(=O)(=O)c1ccccc1 do in these assays?
SKN-1 inh: -14; MPTP block: 96*; F508del corr: -10; CendR NRP1 mod: 7; ATG4B inhibitor: 0; Rh123 counter: 92*

What do the screens show for `COc1ccccc1S(=O)(=O)Nc1ccc2c(c1)OC[C@@H](C)NC[C@H](C)[C@@H](OC)CN(C)C2=O`?
F508del corr: 2

What do the screens show for `Nc1nonc1C(=O)NCCNCc1cc(Br)ccc1OCc1ccccc1F`?
SKN-1 inh: -9; MPTP block: 84*; CendR NRP1 mod: -3; ATG4B inhibitor: -10; Rh123 counter: 80*

How did C[C@@H]1CN([C@H](C)CO)C(=O)c2cc(C3=CCCC3)cnc2O[C@@H]1CN(C)C(=O)c1ccc2c(c1)OCO2 do in these assays?
F508del corr: 1

How did CC1(C)CC(NC(=O)c2cccc(S(=O)(=O)N(Cc3ccccc3)c3ccccc3)c2)CC(C)(C)N1 do in these assays?
SKN-1 inh: 9; MPTP block: 83*; F508del corr: -3; CendR NRP1 mod: 10; ATG4B inhibitor: -6; Rh123 counter: -17; MPTP abs DR: 9.5*; MPTP counter DR: >80

How did O=C(NC(NNc1ccc([N+](=O)[O-])cc1)(C(F)(F)F)C(F)(F)F)c1ccc(F)cc1 do in these assays?
SKN-1 inh: 6; MPTP block: 100*; F508del corr: -1; CendR NRP1 mod: -2; ATG4B inhibitor: 9; Rh123 counter: 88*

Results for COc1cc(NS(=O)(=O)c2ccc(-n3cccn3)cc2)cc(OC)c1 ?
SKN-1 inh: -8; MPTP block: 60*; CendR NRP1 mod: 4; Rh123 counter: 71*

Results for CCCCNC(=O)OCC(CC)NC(=O)OC(C)C (stereo not given) ?
SKN-1 inh: 17; MPTP block: -3; CendR NRP1 mod: -7; ATG4B inhibitor: -2

What do the screens show for `Cn1cccc1/C=C1\SC(=S)N(NC(=O)c2ccc(F)cc2)C1=O`?
SKN-1 inh: 22; MPTP block: 4; F508del corr: 2; CendR NRP1 mod: -80; ATG4B inhibitor: 5

What do the screens show for `CCCCCCn1c(NCC)nc2c1c(=O)n(C)c(=O)n2C`?
SKN-1 inh: -9; MPTP block: 56*; CendR NRP1 mod: -2; ATG4B inhibitor: 6; Rh123 counter: 86*

What do the screens show for `CC1CCN(CCCCOc2ccc(C(C)(C)C)cc2)CC1`?
SKN-1 inh: 2; MPTP block: 54*; F508del corr: 7; CendR NRP1 mod: 2; ATG4B inhibitor: -2; Rh123 counter: 7; MPTP abs DR: 6.8*; MPTP counter DR: 13*

Results for Cc1ccc(NC(=O)Cc2ccc(Cl)c(Cl)c2)cc1S(=O)(=O)N(C)C ?
SKN-1 inh: 15; MPTP block: 88*; CendR NRP1 mod: 0; ATG4B inhibitor: -1; Rh123 counter: 88*

How did CC1CCCCC1N1CN=C(Nc2nc3ccccc3s2)NC1 (stereo not given) do in these assays?
SKN-1 inh: 56*; MPTP block: 66*; CendR NRP1 mod: -4; ATG4B inhibitor: 16; Rh123 counter: -1; MPTP abs DR: >100; MPTP counter DR: >80

How did CO[C@@H]1CN(C)C(=O)c2ccc(NC(=O)Cc3ccccc3)cc2OC[C@H](C)N(C(C)=O)C[C@@H]1C do in these assays?
F508del corr: 1

How did COc1ccc(CNc2nc(SC)n[nH]2)cc1OC do in these assays?
SKN-1 inh: -4; MPTP block: -2; CendR NRP1 mod: 1; ATG4B inhibitor: 1

Results for Cc1ccc(S(=O)(=O)N(C)C[C@@H]2OCCCC[C@H](C)Oc3ccc(NC(=O)CCCCCC(=O)Nc4ccccc4N)cc3C(=O)N([C@H](C)CO)C[C@@H]2C)cc1 ?
F508del corr: -4

Results for CC(=O)N(C)C[C@H]1[C@@H](c2ccc(-c3cccnc3)cc2)[C@@H](CO)N1C(=O)C1CC1 ?
F508del corr: 1

How did Cc1oc(-c2cccc(Cl)c2)nc1CN1CCC(C(=O)NCCCN2CC(C)CC(C)C2)CC1 (stereo not given) do in these assays?
SKN-1 inh: 8; MPTP block: 14; CendR NRP1 mod: 7; ATG4B inhibitor: -5

Results for CC(C)NC(=O)N1[C@H](CO)[C@@H](c2ccccc2)[C@@H]1CN(C)C(=O)c1ccncc1 ?
F508del corr: 3

Results for COC(=O)C1=C(C)N(Cc2ccccc2)C(=NCc2cccc(C(F)(F)F)c2)N[C@H]1c1cccc(F)c1 ?
SKN-1 inh: -18; MPTP block: 80*; F508del corr: 1; CendR NRP1 mod: -2; ATG4B inhibitor: 9; Rh123 counter: -5

How did C[C@@H]1CN([C@H](C)CO)C(=O)c2cc(C#Cc3ccccc3)cnc2O[C@H]1CN(C)C(=O)C1CC1 do in these assays?
F508del corr: -1

How did OCCN1CCN(c2ncnc3c2ncn3[C@H]2CN(Cc3cccs3)C[C@@H](CO)O2)CC1 do in these assays?
SKN-1 inh: -5; MPTP block: 57*; F508del corr: 1; CendR NRP1 mod: -3; Rh123 counter: -3; MPTP abs DR: >100; MPTP counter DR: >80

How did O=c1[nH]c(CN2CCN(c3ccccc3O)CC2)nc2scc(-c3ccccc3Cl)c12 do in these assays?
SKN-1 inh: -6; MPTP block: 7; F508del corr: 3; CendR NRP1 mod: -9; ATG4B inhibitor: -8

How did O=C(CSc1nnc2c(n1)[nH]c1ccc(F)cc12)N1CCOCC1 do in these assays?
SKN-1 inh: -3; MPTP block: 1; F508del corr: 3; CendR NRP1 mod: 0; ATG4B inhibitor: 2

What do the screens show for `COc1ccc(CN(C)C[C@@H]2Oc3ccc(NC(=O)NC4CCCCC4)cc3C(=O)N([C@H](C)CO)C[C@@H]2C)cc1`?
F508del corr: -1

Results for CN1CCN(c2ccc(S(=O)(=O)N3CCCCC3)cc2NC(=O)c2ccc3ccccc3c2)CC1 ?
SKN-1 inh: 5; MPTP block: 67*; CendR NRP1 mod: -3; ATG4B inhibitor: -19; Rh123 counter: -15; MPTP abs DR: 14*; MPTP counter DR: >80
